# PfGluPho inh = PfG6PD (Plasmodium falciparum) enzyme inhibition | inhibition, % at 20 µM | AID 504690 | actives 0.78% (n = 350,000) | PfGluPho enzyme, NADPH resazurin-diaphorase fluorescence;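 active means inhibition reaching at least a set limit at 20 µM in the primary screen, cut at about 59% in these data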;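 further: 0% = DMSO wells with substrate and 100% = DMSO wells lacking glucose-6-phosphate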
# PRMT1 inh = blocks human protein arginine methyltransferase 1; inhibition, % at 2.79 µM; recombinant PRMT1, activity-based probe fluorescence polarization; actives 1.3% (n = 370,000); AID 652257; Q99873;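 active means inhibition above about 21% made by adding two undisclosed values, limit read from the data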
# UHRF1 binding = UHRF1 methyl-DNA binding inhibition | Q96T88 | UHRF1 binding to methylated oligo, TR-FRET | inhibition, % at 4.4 µM | actives 0.75% (n = 370,000); in the data active means inhibition above about 21%;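 further: UHRF1 SRA domain binding a hemimethylated CpG hairpin DNA probe; 0% = median of test compound wells and 100% = reference inhibitor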
# Target sequence (Q96T88 whole entry, looked up, the tested form may be a part): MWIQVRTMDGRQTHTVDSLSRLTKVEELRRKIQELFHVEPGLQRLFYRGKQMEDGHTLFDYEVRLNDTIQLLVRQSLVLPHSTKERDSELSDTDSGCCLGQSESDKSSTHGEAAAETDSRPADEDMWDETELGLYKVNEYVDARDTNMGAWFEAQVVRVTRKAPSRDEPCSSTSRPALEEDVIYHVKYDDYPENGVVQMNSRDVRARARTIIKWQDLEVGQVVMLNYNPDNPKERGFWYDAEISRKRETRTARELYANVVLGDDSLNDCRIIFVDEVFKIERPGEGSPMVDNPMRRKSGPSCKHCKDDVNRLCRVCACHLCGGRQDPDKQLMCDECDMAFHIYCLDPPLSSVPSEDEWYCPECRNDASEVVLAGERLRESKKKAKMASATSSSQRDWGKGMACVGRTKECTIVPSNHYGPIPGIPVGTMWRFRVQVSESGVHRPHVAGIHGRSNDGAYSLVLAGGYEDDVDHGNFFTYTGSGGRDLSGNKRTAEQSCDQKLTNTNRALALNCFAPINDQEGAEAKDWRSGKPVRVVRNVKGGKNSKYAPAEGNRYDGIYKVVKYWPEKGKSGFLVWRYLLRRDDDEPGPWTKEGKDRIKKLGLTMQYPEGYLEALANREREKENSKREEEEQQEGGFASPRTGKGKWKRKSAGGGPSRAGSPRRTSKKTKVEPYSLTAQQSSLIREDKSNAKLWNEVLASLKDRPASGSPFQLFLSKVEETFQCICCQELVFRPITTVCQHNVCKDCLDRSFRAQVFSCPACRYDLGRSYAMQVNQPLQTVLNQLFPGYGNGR
# MBD2 DNA inh = blocks human MBD2 binding to methylated DNA; Q9UBB5; TR-FRET, MBD2 binding to methylated oligonucleotide; inhibition, % at 4.4 µM; actives 0.31% (n = 370,000); in the data active means inhibition above about 13%
# M18AAP inhibitor = blocks P. falciparum M18 aspartyl aminopeptidase; recombinant PfM18AAP, H-Glu-NHMec fluorogenic cleavage; inhibition, % at 7.35 µM; actives 1.2% (n = 290,000); AID 1822;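 active means inhibition above the campaign mean inhibition over all tested compounds plus 3 SD, cut at about 28% in these data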;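 further: 0% = plate median of test compound wells and 100% = 2 mM ZnCl2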
# PfGluPho conf = PfG6PD inhibition, single-dose confirmed; shares compounds with PfGluPho inh; AID 504753; inhibition, % at 20 µM; recombinant PfGluPho, NADPH-diaphorase-resazurin fluorescence; actives 34% (n = 2,400);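 active means inhibition of at least 50% at 20 µM in any single replicate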;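 further: 0% = DMSO with substrate and 100% = DMSO lacking glucose-6-phosphate substrate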
# Diaphorase 10uM = inhibits diaphorase or oxidizes, flagging false PfG6PD hits. shares compounds with PfGluPho inh. diaphorase-coupled resazurin reduction, fluorescence, NADPH 10 uM. inhibition, % at 20 µM. actives 39% (n = 820);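 active means average inhibition reaching 50% or more with the compound at 20 µM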;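 further: resorufin red fluorescence formed as diaphorase reduces resazurin using NADPH; 0% = DMSO with enzyme and 100% = DMSO without enzyme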
# Diaph ctr 30uM = inhibits diaphorase or oxidizes, flagging false PfG6PD hits. shares compounds with PfGluPho inh. Diaphorase/resazurin coupled assay, resorufin fluorescence, 30 uM NADPH. inhibition, % at 20 µM. actives 29% (n = 820). AID 504863;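 active means inhibition averaging 50% or more, tested at 20 µM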;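 further: 0% = DMSO with enzyme and 100% = DMSO wells lacking diaphorase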
# * = called active by the depositor; . = no result given. Shown are actives, neighbours in structure and some others; about 3.3% of the full set was active somewhere.
SMILES,PfGluPho inh,PRMT1 inh,UHRF1 binding,MBD2 DNA inh,M18AAP inhibitor,PfGluPho conf,Diaphorase 10uM,Diaph ctr 30uM
COC(=O)C1=C(C(=O)OC)SC2(S1)C(C(=O)OC)=C(C(=O)OC)SC1=C2c2cc(C)ccc2NC1(C)C,72*,10,-14,-1,29*,26,.,.
Cc1ccccc1-c1ccc2c(c1)[C@@H]1C[C@H](N(C)S(=O)(=O)c3ccc(Cl)cc3)[C@H]([C@H](C)O)CN1CC2,.,-4,2,-3,.,.,.,.
CCOc1ccc(S(=O)(=O)NCc2ccncc2)cc1NC(=O)c1ccccc1,5,-2,-2,4,.,.,.,.
Cc1ccc(-c2c(C(=O)N/N=C/c3ccc(C)o3)nnn2-c2nonc2N)cc1,79*,-2,-2,1,4,60*,63*,47
COC(=O)c1ccc(N2CCCCC2)c(NS(=O)(=O)c2ccc(C)cc2)c1,2,-1,-2,-6,-5,.,.,.
COc1ccc(NC(=O)c2ccc(OC(F)F)cc2)cc1Cl,85*,0,-7,-2,-13,2,.,.
c1ccc(-c2nn3c(Cn4cnc5ccccc54)nnc3s2)cc1,64*,2,-2,0,3,27,.,.
O=C(O)CSC1CC(=O)N(c2cccc(Cl)c2)C1=O (stereo not drawn),-10,20,1,-5,-8,.,.,.
CN(C)S(=O)(=O)c1cccc(NC(=S)Nc2cccc3cnccc23)c1,69*,16,2,-3,10,8,.,.
COc1ccccc1CN(Cc1nc2ccccc2c(=O)[nH]1)S(=O)(=O)c1ccc2ccccc2c1,59*,-1,7,10,10,4,.,.
CSc1ccc(C2C(C#N)=C(N)Oc3c2ccc(=O)c2c(C)oc(C)c32)cc1 (stereo not drawn),-2,7,-4,-2,17,.,.,.
CCC[C@H]1[C@@H](NC(=O)c2ccc(OC)cc2)CC[C@@]23CCCN2C(=O)CCC[C@@H]13,.,-3,-1,-2,.,.,.,.
N#CC1=C2SCN(c3ccccc3)CN2C(=O)CC1c1ccccc1Cl (stereo not drawn),74*,20,-2,0,21,13,.,.
COc1ccccc1C(=O)N=c1sc2c(C)ccc(OC)c2n1C,63*,0,-2,-2,3,10,.,.
O=C(CSc1nnc(-c2cccs2)o1)c1ccc(F)cc1,.,1,-1,0,.,.,.,.
CC(=O)Nc1cc2c(cc1[N+](=O)[O-])-c1ccccc1C2O (stereo not drawn),81*,.,.,.,.,83*,34,6
Cn1c(=O)c(C(=O)COC(=O)c2cc(-c3ccco3)nc3ccccc23)c(N)n(Cc2ccccc2)c1=O,.,.,.,.,-5,.,.,.
CCOC(=O)C(C)On1c(-c2cccc(Cl)c2)nc2ccc([N+](=O)[O-])cc21 (stereo not drawn),64*,-2,-2,1,4,2,.,.
O=c1[nH]c(=O)c2[nH]c(=S)[nH]c2[nH]1,66*,80*,-1,0,.,28,.,.
CN[C@H]1C[C@H]2c3[nH]c4c(-c5cccc(C)c5)cccc4c3CCN2C(=O)[C@H]1[C@H](C)O,.,-1,1,2,.,.,.,.
COc1ccc(OC)c(/C=N/NC(=O)CCCC(=O)Nc2cccc(Br)c2)c1,75*,-5,0,1,-2,36,.,.
Cc1ccc(-c2nc3ccccc3nc2Cl)cc1,8,1,0,3,-11,.,.,.
CC1=CC(C)(C)Nc2ccc(OC(=O)CN3C(=O)CCC3=O)cc21,62*,0,-5,-3,2,52*,40,3
CC(=NNC(=S)N1CCCC1)c1ccccn1,67*,12,-14,-2,.,12,.,.
Cc1ccc(C(=O)c2coc3ccc(O)c(Cl)c23)cc1,63*,3,-1,0,6,27,.,.
SMILES,PfGluPho inh,PRMT1 inh,UHRF1 binding,MBD2 DNA inh,M18AAP inhibitor,PfGluPho conf,Diaphorase 10uM,Diaph ctr 30uM
O=C(NCc1ccccc1)O[C@H]1CC[C@@]23CCCN2C(=O)CCC[C@H]3C1,.,-2,1,0,.,.,.,.
O=C1CC2(CCN(C(=O)c3c(F)cccc3F)CC2)Oc2ccccc21,-10,7,0,2,.,.,.,.
N#CC1=C2SCN(Cc3ccccc3)CN2C(=O)CC1c1ccccc1F (stereo not drawn),61*,.,.,.,26,26,.,.
O=c1[nH]c(/C=C\c2cccc(O)c2)nc(O)c1[N+](=O)[O-],-15,4,6,-5,6,.,.,.
O=C(CC1(O)C(=O)N(CCc2ccccc2)c2ccccc21)c1ccccn1 (stereo not drawn),-4,4,-3,0,11,.,.,.
Cn1c(SCC(=O)N/N=C/c2cccs2)nc2ccccc21,57,-3,-8,-1,-2,.,.,.
COC(=O)[C@H]1C[C@@]2(CC=C(C)C)c3ccccc3N(C(=O)OC(C)(C)C)[C@H]2N1C(=O)OC(C)(C)C,.,-1,-2,1,.,.,.,.
Cc1cc(C)nc(SCC(=O)N/N=C/c2cccc([N+](=O)[O-])c2)n1,93*,-2,1,-3,2,30,.,.
O=C1C2C3C=CC(CO)(O3)C2C(=O)N1c1ccc(-c2ccccc2)cc1 (stereo not drawn),.,.,.,.,-126,.,.,.
COc1ccc(N2C(=O)/C(=C/c3cccs3)NC2=S)cc1,79*,9,1,2,7,64*,-16,-8
COc1ccc(NC(=O)c2cc(F)cc(F)c2)cc1Cl,0,1,-1,-3,7,.,.,.
Cc1ccc(Nc2cc(C)nc(N3CCOCC3)n2)cc1,61*,1,0,-6,0,12,.,.
COC(=O)[C@]12C[C@H](CC(=O)NCCC(C)C)C(=O)N(Cc3ccco3)C1=C[C@H](C(C)C)O[C@@H]2C1CC1,.,0,-1,-2,.,.,.,.
COc1ccccc1NS(=O)(=O)c1cc(NC(=O)c2ccc(Cl)nc2)ccc1N1CCCC1,72*,.,.,.,.,50*,-3,-1
O=S(=O)(Nc1cc(Sc2cccc3cccnc23)c(O)c2ccccc12)c1ccc(F)cc1,98*,73*,-15,-37,2,85*,22,16
O=C(NCc1ccc(F)cc1)C(c1ccc(Cl)cc1)N(C(=O)c1csnn1)C1CC1 (stereo not drawn),11,-1,-2,1,-2,.,.,.
COc1ccc(Nc2cc(C)c3ccc(O)cc3n2)cc1,72*,0,-2,1,-6,20,.,.
Cc1ccc(NS(=O)(=O)c2ccccc2)c2c1CC(C)(C)O2,92*,-2,-3,-5,6,65*,54*,50*
C[C@@H]1OC(c2ccccc2)N(C)[C@H]2C[C@H]3c4[nH]c5cccc(-c6ccccc6)c5c4CCN3C[C@@H]12 (stereo partly drawn),.,-1,-5,0,.,.,.,.
S=C(Nc1ccccc1)Nc1ccccn1,5,2,3,5,.,.,.,.
O=C1/C(=C\c2ccc(Cl)c(Cl)c2)CN(C(=O)CCN2CCOCC2)C/C1=C/c1ccc(Cl)c(Cl)c1,60*,6,-3,-3,.,25,.,.
COc1ccc(Br)cc1C1CC(=O)N2CN(C)CSC2=C1C#N (stereo not drawn),65*,17,-6,-3,26,25,.,.

# Screening data: PubChem, several laboratories
